Where two headings read alike, the source gives them in different places. The whole screen tested about 13,000 compounds, of which about 3,200 (25%) showed an effect of 50% or more. The list shows a part of the results.
Test system: P. falciparum stage V gametocytes
Set-up: BacTiter-Glo ATP luminescence viability of purified stage V gametocytes in 384-well plates, per cent inhibition versus DMSO
Conditions: 48 h, 5 µM, inhibitor

CCC[C@@H]1CCN[C@H]([C@H](O)c2ccnc3ccc(OC)cc23)C1 [TCMDC-138233]
% Inhibition: -1.678%

Cc1c(CNCCCNc2cc(=O)c3ccccc3[nH]2)sc(C(F)=C(F)F)c1Br [TCMDC-141189]
% Inhibition: -2.633%

O=C(NOCCCCOc1ccc(Cl)c(Cl)c1)c1ccccc1 [TCMDC-131761]
% Inhibition: -3.28%

OCC(c1ccccc1)n1c(COc2ccc(Cl)cc2)nc2c(OCCCN3CCCCC3)cccc21 (stereo not drawn) [TCMDC-138596]
% Inhibition: 103.2%

O=C(NC1CCN(c2ccnc(Nc3ccc(F)cc3)n2)C1)c1cc2ccccc2s1 (stereo not drawn) [TCMDC-133599]
% Inhibition: 10.95%

CCOc1ccc2nc(C)cc(NN=Cc3cccc(C)n3)c2c1 [TCMDC-142050]
% Inhibition: 48.92%

O=C(NCCN1CCOCC1)c1ccc(-c2ccc(CNCCCc3ccccc3)cc2)nc1 [TCMDC-134245]
% Inhibition: 16.29%

FC(F)(F)c1ccc2nc(-c3ccc(-c4cccc(CN5CCN(c6ccncc6)CC5)c4)cc3)[nH]c2c1 [TCMDC-132916]
% Inhibition: 2.402%

CC(CNC(=N)c1cccc(C(=N)NCC(C)Oc2cccc(C3CCCCC3)c2)n1)Oc1cccc(C2CCCCC2)c1.Cl (stereo not drawn) [TCMDC-137455]
% Inhibition: 116.2%

CC[C@H]1CN2CC[C@H]1C[C@H]2[C@H](O)c1cc(-c2ccccc2C)nc2ccc(OC)cc12 [TCMDC-141190]
% Inhibition: 15.24%

CCCCCCC(N)c1ccc(OCCCOc2ccc(C(N)CCCCCC)cc2)cc1 (stereo not shown) [TCMDC-137621]
% Inhibition: 121.4%

Cc1ncccc1-c1cccc2c(NC(=O)Nc3ccc4nccc(N5CCN(C)CC5)c4c3)cccc12 [TCMDC-139369]
% Inhibition: -6.373%

COc1ccc(-c2ccc(CN(C)C3CCC(NC(=O)c4cc5ccccc5[nH]4)CC3)cc2)cn1 (stereo not shown) [TCMDC-132893]
% Inhibition: 48.26%

CC1(C)N=C(N)N=C(N)N1OCCCOc1cc(Cl)ccc1Cl [TCMDC-131679]
% Inhibition: 20.73%

N#Cc1cccc(NC(=O)Nc2cccc(-c3cccc(-c4nc5ccc(C(F)(F)F)cc5[nH]4)c3)c2)c1 [TCMDC-133195]
% Inhibition: -34.96%

COc1cc(Nc2nccc(Nc3ccc4c(C)[nH]nc4c3)n2)cc2ccccc12 [TCMDC-138587]
% Inhibition: -18.63%

Cc1cccn2c(=O)c3cc(C(=O)NC(C)c4ccccc4)c(=N)n(CCc4ccccc4)c3nc12 (stereo not shown) [TCMDC-124469]
% Inhibition: -59.42%

Cc1cccc2[nH]c(-c3cccc(-c4ccc(NC(=O)Nc5ccc(Cl)cc5)cc4)c3)nc12 [TCMDC-133177]
% Inhibition: 12.12%

NC(Cc1cccc(I)c1)C(=O)NCC1CCCO1 (stereo not drawn) [TCMDC-141273]
% Inhibition: -21.09%

Cn1cc(Br)c(-c2cccc(Nc3ccnc4cc(-c5nccs5)ccc34)c2)n1 [TCMDC-138333]
% Inhibition: 50.96%

c1ccc(-c2cc3cccc(-c4nc5ccncc5[nH]4)c3o2)cc1 [TCMDC-140516]
% Inhibition: 7.065%

C/C=C1\CN2CC[C@H]1C[C@H]2[C@H](O)c1ccnc2ccc(OC)cc12 [TCMDC-138074]
% Inhibition (% Inhibition): 4.282%

FC(F)(F)c1ccc2nccc(NCc3ccccc3)c2c1 [TCMDC-138259]
% Inhibition: -8.95%

COc1ccc2nccc([C@@H](O)CN3CCC(NCc4ccc5nc[nH]c(=O)c5c4)CC3)c2c1 [TCMDC-140981]
% Inhibition: 0.6377%

Cc1ccc(NC(=O)Nc2cccc(Cl)c2)cc1-c1ccc(C(=O)Nc2ccncc2)cc1 [TCMDC-133699]
% Inhibition: 10.77%

CS(=O)(=O)N1CC2(CCN(CCC(NC(=O)NCc3ccc(Cl)c(Cl)c3)c3ccc(Cl)c(Cl)c3)CC2)c2ccccc21 (stereo not shown) [TCMDC-141769]
% Inhibition: -4.824%

O=C(CCCCCNC(=O)c1ccc(O)c(-c2ccc(Cl)c(Cl)c2)c1)NCCN1CCCCC1 [TCMDC-140856]
% Inhibition: 8.201%

CC(=O)C1(c2ccccc2)CCN(CCC2(c3ccc(Cl)c(Cl)c3)CN(C(=O)C3CCCCC3)CCO2)CC1 (stereo not shown) [TCMDC-135326]
% Inhibition: -73.48%

CC(C)(CNC(=O)C1CCN(CC2CCCCC2)CC1)c1nc(-c2ccc(Cl)c(O)c2)c(-c2ccncc2)[nH]1 [TCMDC-141147]
% Inhibition: -93.22%

Cc1cc(CNCCCCCCCNCc2ccc(Cl)cc2)ccc1O [TCMDC-140417]
% Inhibition: -6.741%

Cc1ccccc1C1CCN(c2ncc(C(=O)NC3CC3)cc2Cl)CC1 [TCMDC-134609]
% Inhibition: 14.1%

COc1ccc(CCNc2nc(NCCc3cnc[nH]3)nc(NCc3cccc4ccccc34)n2)cc1OC [TCMDC-139244]
% Inhibition: 77.02%

COc1ccc(CNCc2ccccc2)cc1-c1ccc(S(=O)(=O)NCCN2CCCC2)c(C)c1 [TCMDC-132272]
% Inhibition: 107.1%

COC1CCC(C(=O)Nc2ccc(-c3cccc(-c4nc5ccc(C(F)(F)F)cc5[nH]4)c3)cc2)CC1 (stereo not drawn) [TCMDC-136858]
% Inhibition: -5.175%

CC(C)(C)c1cc(Cn2ccnc2)cc(C(C)(C)C)c1O [TCMDC-131317]
% Inhibition: -23.04%

O=C(CCc1cccc(O)c1)NCC(NCCCNc1cc(=O)c2ccccc2[nH]1)c1cc(Br)cc(Br)c1 (stereo not drawn) [TCMDC-140319]
% Inhibition: -27.67%

CCNc1cc(C(=O)N[C@@H](Cc2ccccc2)[C@H](O)CNC(CC)c2cccc(Cl)c2)cc(N2CCCC2=O)c1 (stereo partly drawn) [TCMDC-135264]
% Inhibition: 64.68%

CC(=O)Nc1ccc(OCCCCN(Cc2ccccc2C(F)(F)F)c2ccc(C(F)(F)F)c(C#N)c2)c(Cl)c1 [TCMDC-133358]
% Inhibition: 47.4%

CN(CCCCNC(=O)c1cc2ccccc2[nH]1)C1CC2(CCN(C(=O)OC(C)(C)C)CC2)c2ccccc21 (stereo not shown) [TCMDC-132884]
% Inhibition: 36.87%

CC(C)(C)CCN1CCC(CNC(=O)c2cc(-c3cccc(Cl)c3)cs2)C1 (stereo not drawn) [TCMDC-134426]
% Inhibition: 39.67%

COc1ccc(-c2cc(NCc3ccc(-n4ccnc4)cc3)nc(Nc3ccccc3)n2)cc1 [TCMDC-133466]
% Inhibition: 0.1166%

COc1ccc2ncc(F)c(CCN3CCC(NCc4ccc5c(c4)CCO5)CC3)c2n1 [TCMDC-135491]
% Inhibition: 11.83%

CC(C)Cn1c(Sc2ccc(C#N)c([N+](=O)[O-])c2)nnc1-c1cccs1 [TCMDC-135575]
% Inhibition: 26.53%

CN1CCC(NCc2ccc(-c3ccc(S(=O)(=O)NCc4ccccc4)c(F)c3)cc2)CC1 [TCMDC-132235]
% Inhibition: 73.08%

O=[N+]([O-])c1cccc(CNCC2CCN(Cc3ccc(O)cc3)CC2)c1 [TCMDC-141212]
% Inhibition: 5.704%

Cc1cccc2[nH]c(-c3cccc(-c4ccc(NC(=O)Cc5cnc[nH]5)cc4)c3)nc12 [TCMDC-136951]
% Inhibition: 17.26%

OCCCCCCNc1nc(NCc2ccccc2-c2ccc(C(F)(F)F)cc2)nc(N2CCNCC2)n1 [TCMDC-134126]
% Inhibition: 66.94%

C[C@H](NC(=O)C1CCCC1)C(=O)Nc1ccc(-c2ccc(-c3nc4ccc(C(F)(F)F)cc4[nH]3)cc2)cc1 [TCMDC-137052]
% Inhibition: -25.16%

CNCCCNCc1ccc(-c2ccc(F)c(Cl)c2)o1 [TCMDC-125237]
% Inhibition: 65.13%

COc1ccc(-c2cncc3ccc(C(=O)NCCCn4ccnc4)nc23)cc1 [TCMDC-125412]
% Inhibition: 77.43%

c1cc(Nc2nccc(-c3cnn4ncccc34)n2)cc(-c2cnco2)c1 [TCMDC-138684]
% Inhibition: -9.488%

Cc1ccc2[nH]c(C)c(Br)c(=O)c2c1 [TCMDC-124347]
% Inhibition: 65.99%

CO/C(=C\C=C\c1cc2cc(Cl)c(Cl)cc2[nH]1)C(=O)N[C@H]1CN2CCC1CC2 [TCMDC-139095]
% Inhibition: -57.18%

CCCc1ccc(C2CCN(CCCCNC(=O)c3ccc(NC(=O)c4ccc(Cl)cc4)cc3)CC2)cc1 [TCMDC-138358]
% Inhibition: 87.46%

COc1cccc(CNC(=O)c2cnc(N3CCN(c4ccncc4)CC3)c(Cl)c2)c1 [TCMDC-134628]
% Inhibition: 35.94%

Cc1ccc(F)c(NC(=O)c2c(-c3c(F)cccc3Cl)noc2C)c1 [TCMDC-125643]
% Inhibition: -20.89%

O=C(Nc1ccc(F)c(Cl)c1)NC1CCN(c2ccnc3cc(Cl)ccc23)C1 (stereo not shown) [TCMDC-133404]
% Inhibition: -39.28%

Cc1cccc(C)c1CNc1ccnc2cc(C#N)ccc12 [TCMDC-132170]
% Inhibition: 2.762%

CN1CCC[C@H]1COc1ccc(CN2CC[C@H](NC(=O)c3ccc(Cl)c(Cl)c3)C2)cc1Cl [TCMDC-140275]
% Inhibition: -2.162%

CCC(CO)NCC(O)Cn1c2ccc(Br)cc2c2cc(Br)ccc21 (stereo not shown) [TCMDC-125710]
% Inhibition: 27.72%

Cc1cccc(C)c1N1CCN(C2CCC(NC(=O)c3cc4ccccc4[nH]3)CC2)CC1 (stereo not drawn) [TCMDC-132890]
% Inhibition: -33.12%

[O-][S+]1c2ccccc2Sc2ccccc21 [TCMDC-124300]
% Inhibition: -7.237%

Cc1cc(CNCCCCCCNCc2ccc(-c3ccccc3)cc2)ccc1O [TCMDC-140412]
% Inhibition: 99.09%

Cc1noc(-c2ccc3c(c2)CCN(CCC2CCC(NC(=O)c4cc5ccccc5[nH]4)CC2)CC3)n1 (stereo not shown) [TCMDC-139876]
% Inhibition: -74.07%

Cc1cccnc1CNc1nccc2c(C)c(C)[nH]c12 [TCMDC-134148]
% Inhibition: -85.57%

Cc1ccc(/C=C/C(=O)NC2CCC(N3CCC(c4ccccc4C)CC3)CC2)cc1F (stereo not drawn) [TCMDC-133514]
% Inhibition: -74.34%

Cc1[nH]n(-c2cccc(C(F)(F)F)c2)c(=O)c1-c1ccc(Cl)cc1 [TCMDC-124050]
% Inhibition: 16.03%

CCCCCCN1CCC(NCc2cccc3ccccc23)CC1 [TCMDC-141665]
% Inhibition: -97.34%

Oc1cccc(-c2nc(-c3cccc(I)c3)c(-c3ccc(-c4nc(-c5cccc(O)c5)[nH]c4-c4cccc(I)c4)cc3)[nH]2)c1 [TCMDC-125665]
% Inhibition: 42.71%

Cc1ccc(C(NC(=O)C2CCCCC2)c2ccc3cccnc3c2O)cc1 (stereo not drawn) [TCMDC-123654]
% Inhibition: 50.75%

— publication PMC4552634, “A New Set of Chemical Starting Points with Plasmodium falciparum Transmission-Blocking Potential for Antimalarial Drug Discovery” (PLoS ONE, 2015)
